# Bioassay records as filed in PubChem BioAssay.
# HSF1 inh: HSF1 inhibitors in luciferase reporter cells, primary screen, cell-based, NIH3T3, luminescence; NIH3T3-HGL HSE-luciferase, MG132-induced, luminescence 8 h; stronger effect = lower value; activity change, negative = inhibition, % at 7.5 µM (by protocol); 300,000 tested, 0.77% active;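 active means more than half of replicate wells show activity change below -50%, luminescence cut by over half; inconclusive means some wells, but at most half, below -50%; inactive means no replicate well below -50%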;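 further: luciferase reports HSF-1 transcriptional activity via heat shock element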
# SMARCA2 act: SMARCA2 (BRM) function activators, primary screen, cell-based, luminescence, high throughput. MG213 cells, MMTV-luciferase reporter, dexamethasone, overnight. activation, % at 9.1 µM. AID 652017, 2013. 370,000 tested, 1% active; in the data active means activation above about 7.8%
# AI-2 QS mod: Vibrio harveyi AI-2 quorum sensing modulators, primary screen, JMH597 strain, luminescence/OD600 ratio. activity change, % at 7.5 µM. 300,000 tested, 0.4% active. AID 2094, 2009. Vibrio harveyi JMH597 AI-2 luminescence/OD600 ratio, 9 h; stronger effect = lower value; strain lacks LuxN and CqsS sensors; 0 = neutral-control median; in the data active means activity change below about -75%, passing the limit was not always enough; inconclusive means no clear call, values can overlap the other calls;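 further: luminescence divided by OD600 gain over 9 h not by final OD600 alone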
# HSP90 inh: HSP90 inhibitors, primary screen, cell lysate, luminescence; Heat shock protein HSP 90 (rabbit reticulocyte lysate; luciferase refolding); Rabbit reticulocyte lysate, luciferase refolding luminescence, 3 h; inhibition, % at 5.6 µM; 290,000 tested, 0.91% active; AID 1789, 2009;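 active means inhibition above the screen-wide mean plus 3 SD, computed separately per campaign, cut at about 16% in these data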;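 further: inhibitors lower the luminescence because luciferase stays unfolded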
# GAA850 FXN act: FXN promoter activators, primary screen, cell-based, luciferase luminescence, HEK293 lucGAA850; HEK293 lucGAA850 FXN promoter luciferase reporter, 24 h; percent of 10 µM SAHA response; activation, % at 6 µM; 360,000 tested, 0.56% active;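 active means activation above the average of all compounds screened plus 3 SD, cutoff fixed separately per campaign, cut at about 7.5% in these data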
# PG9 binder: binders of HIV-1 gp120 antibody PG9, primary screen, biochemical, TR-FRET; HIV-1 gp120 / PG9 antibody interaction; TR-FRET gp120-PG9 antibody binding; inhibition, % at 6.7 µM; 360,000 tested, 0.43% active; AID 624416, 2012; in the data active means inhibition above about 8.5%
# GAA30 counter: GAA30 FXN promoter activators, confirmation, counter-screen for GAA850 frataxin promoter activator project, cell-based, luminescence, HEK293, lucGAA30, triplicate | shares compounds with GAA850 FXN act | HEK293 lucGAA30 FXN promoter luciferase, 24 h; DMSO = 0%, 5 µM ipriflavone = 100% | activation, % at 6 µM | 1,900 tested, 66% active | AID 588350, 2011;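 active means mean activation above the mean of solvent-only control wells plus 3 SD, cut at about 22% in these data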;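 further: counterscreen of GAA850 promoter hits where activity marks nonselective or luminescence artifacts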
# FXN GAA850 conf: FXN GAA850 promoter activators in reporter cells, confirmation, cell-based, luminescence, HEK293 lucGAA850, triplicate; AID 588351, 2011; HEK293 lucGAA850 FXN promoter luciferase reporter, 24 h; 100% = activation by SAHA; shares compounds with GAA850 FXN act; 1,900 tested, 86% active; activation, % at 6 µM;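 active means mean activation above a set limit taken from the primary screen, cut at about 8% in these data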
# Hits are given with their value; n = inactive; u = inconclusive; x = no result shown. Compounds with a hit are over-represented: about 3.4% of the library has one in this group of screens.
SMILES,HSF1 inh,SMARCA2 act,AI-2 QS mod,HSP90 inh,GAA850 FXN act,PG9 binder,GAA30 counter,FXN GAA850 conf
Cc1nn2c(N)c(C#N)cnc2c1-c1ccccc1,n,n,n,n,9.0,n,38,20
O=c1c(O)c(-c2ccccc2)oc2ccccc12,x,n,x,x,8.7,n,55,18
C[C@@H]1CCN(C2CC2)S(=O)(=O)c2c(cccc2N2CC[C@H](N(C)C)C2)O1,x,n,x,x,x,x,x,x
C[C@@H]1CN([C@@H](C)CO)C(=O)CCCn2cc(nn2)CO[C@H]1CN(C)C(=O)Nc1cccc(C(F)(F)F)c1,x,n,x,x,x,n,x,x
CC(=O)Nc1nc2cc3c(cc2s1)OCO3,n,n,n,n,n,n,x,x
C[C@H](CO)N1C[C@H](C)[C@H](CN(C)S(=O)(=O)c2ccc(Cl)cc2)OCc2ccccc2-c2c(n(C)c3ccccc23)C1=O,x,n,x,x,12,n,n,9.8
C[n+]1c2cc(N)ccc2cc2ccc(N)cc21,x,n,x,x,20,n,n,138
CC(=O)Nc1sc2c(c1-c1nc3ccccc3s1)CCN(C(C)C)C2,x,x,x,n,33.8,x,n,90.5
O=C1Nc2ccccc2Nc2ccc([N+](=O)[O-])cc21,n,n,n,n,8.3,n,115,35
Cc1cccnc1CCNC(=O)c1ccc(OC2CCN(Cc3ccccn3)CC2)cc1,n,n,n,n,n,n,x,x
Cc1ccc(S(=O)(=O)N(C)C[C@@H]2OCc3ccccc3-c3c(n(C)c4ccccc34)C(=O)N([C@H](C)CO)C[C@@H]2C)cc1,x,n,x,x,13,n,n,8.8
O=C(Nc1ccc(Cl)cc1)Nc1cnccn1,n,n,n,n,n,n,x,x
CCN(C[C@H]1N[C@@](CC)(C(=O)OC)[C@H]2C(=O)N(Cc3ccccc3)C(=O)[C@@H]12)C(=O)COc1ccccc1,x,n,x,x,8.0,n,28,14
O=C(CSc1nnc(-c2ccc(Cl)cc2)n1Cc1ccco1)Nc1ccc(S(=O)(=O)Nc2nccs2)cc1,x,n,x,x,x,x,x,x
O=C(NCCc1csc(-c2ccccc2)n1)c1c(F)cccc1Cl,n,n,n,n,n,n,x,x
CCN(C[C@H]1N[C@@](CC)(C(=O)OC)[C@H]2C(=O)N(Cc3ccccc3)C(=O)[C@@H]12)C(=O)Nc1ccc(C)cc1,x,n,x,x,14,n,33,12
COc1ccc(CCN(C)C(=O)c2ccc(S(=O)(=O)Nc3ccccc3C)cc2)cc1OC,n,n,n,n,x,n,x,x
C=CCOc1ccccc1CNCCNC(=O)c1nonc1N,n,n,n,n,n,n,x,x
CC(C)C[C@H](NC(=O)c1ccco1)C(=O)N1CCC[C@H]1C(=O)NCc1ccccc1,x,n,x,x,x,n,x,x
O=C(NCc1ccco1)c1cc(-c2ccccc2)on1,n,n,n,n,9.1,n,105,37
O=C(Nc1nc2ccccc2[nH]1)c1cccc(Cl)c1,n,n,n,n,n,n,x,x
O=C1N2Cc3ccccc3C2CS(=O)(=O)N1C1CCCC1 (stereo not drawn),x,n,x,x,x,x,x,x
S=C(NCCc1ccccc1)Nc1ccccn1,n,n,n,n,8.0,n,98,30
CCCCC(=O)N(C)c1c(CC)nc2c(OCC=C(C)C)cccn12,x,x,x,x,n,x,x,x
CC(C)(C)n1nnnc1C(c1ccccc1)N1CCN(c2ncccc2C(F)(F)F)CC1 (stereo not drawn),x,n,x,x,x,n,x,x
SMILES,HSF1 inh,SMARCA2 act,AI-2 QS mod,HSP90 inh,GAA850 FXN act,PG9 binder,GAA30 counter,FXN GAA850 conf
Cc1ccc(C)c(NC(=S)c2ccccn2)c1,n,n,n,n,13,n,78,28
C[C@H](CO)N1C[C@H](C)[C@H](CN(C)C(=O)c2ccccc2)OCc2ccccc2-c2c(n(C)c3ccccc23)C1=O,x,n,x,x,8.5,n,n,n
CCCCN1CN2CCc3ccccc3C2CS1(=O)=O (stereo not drawn),x,n,x,x,x,x,x,x
Cc1ccc(C(=O)/C=C/Nc2ccccc2C(N)=O)cc1,n,n,n,n,n,n,x,x
CSc1ccc(CC(=O)N2CCC(n3nccc3NC(=O)C3CC3)CC2)cc1,n,n,n,n,7.7,n,96,32
CC[C@@]12C(=O)N(c3ccc(C)cc3)C(=O)N1[C@H](c1ccc(Br)cc1)[C@@H]1C(=O)N(C(C)(C)C)C(=O)[C@@H]12,n,n,n,n,13.4,n,28.1,10.2
Nc1sc2c(c1C(=O)NCCc1ccccc1)CCCC2,x,n,x,x,x,n,x,x
COC(=O)C1CN(Cc2ccccc2)CCS(=O)(=O)N1Cc1cn(Cc2ccccc2Br)nn1 (stereo not drawn),x,n,x,x,x,x,x,x
Clc1ccc(-c2cn3cc(Br)ccc3n2)cc1Cl,n,n,n,n,8.2,n,71,22
COC(=O)C(NC(=O)c1ccc(F)cc1)(Nc1ncc(S(=O)(=O)c2ccc([N+](=O)[O-])cc2)s1)C(F)(F)F (stereo not drawn),n,n,n,n,9.8,n,n,14.1
C#CCN(Cc1ccco1)C(=O)c1nnc2c3cc(OC)ccc3n(S(=O)(=O)c3ccc(OC)cc3)c2n1,x,n,x,x,x,n,x,x
O=C(CN1C(=O)c2ccccc2C1=O)Nc1cccc(O)c1,n,n,u,n,n,n,x,x
O=S(=O)(Nc1nc2ccccc2nc1N1CCN(c2ccccc2)CC1)c1ccc(F)cc1,n,n,n,n,8.0,n,n,9.7
CCN(CC)S(=O)(=O)c1ccc(OC)nc1,n,n,n,n,10.6,n,n,n
C(=N\Nc1nncc2ccccc12)/c1cccnc1,x,n,x,x,x,x,x,x
CC1CC(C)CN(C(=O)C2CCN(c3cncnc3)CC2)C1 (stereo not drawn),x,n,x,x,x,x,x,x
COc1ccc(C(=O)CSc2nnc(-c3cccnc3)n2-c2ccc(C)cc2)cc1,x,n,x,x,x,x,x,x
